Assay results published in PubChem BioAssay (Tox21).
Inconclusive results are not listed. Active and inactive are the calls of the source. The call rests on the fitted dose curve.

Tests used:
[1] = target: Acetylcholinesterase (Homo sapiens) (UniProt P22303); assay: Acetylcholinesterase (AChE) small molecule antagonists: colormetric cell-based qHTS assay (AID 1347395); further: nearly all actives have a fitted effect of over 30% in size
Outline: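 Homogeneous whole-cell format. SH-SY5Y cells seeded overnight, dosed with compound (30 min, 37 C, 5% CO2), then given DTNB/acetylthiocholine cocktail for 90 min at 37 C; colorimetric signal.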

[2] = target: Acetylcholinesterase (Homo sapiens) (UniProt P22303); assay: Acetylcholinesterase (AChE) small molecule antagonists: enzyme-based qHTS assay (AID 1347397); conditions: Potency: AChE enzyme activity inhibition; outcome: AChE enzyme activity inhibition; further: nearly all actives have a fitted effect of over 55% in size
Outline: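 Compound or DMSO vehicle was pin-transferred onto recombinant human AChE (50 mU/mL as dispensed) and left 30 min at room temperature. Acetylthiocholine with DTNB then started the reaction, read colorimetrically 10 min later.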

[3] = target: Acetylcholinesterase (Homo sapiens) (UniProt P22303); assay: Acetylcholinesterase (AChE) small molecule antagonists: fluorescence cell-based qHTS assay (AID 1347398); conditions: Potency: AChE activity; outcome: AChE activity; further: nearly all actives have a fitted effect of over 50% in size
Outline: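 Using neuroblastoma SH-SY5Y cells as the enzyme source, test chemicals are preincubated 30 min at 37 C; AChE-driven acetylthiocholine cleavage is then quantified by thiocholine-dependent Thiolite Green fluorescence after 40 min at room temperature.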

[4] = target: Acetylcholinesterase (Homo sapiens) (UniProt P22303); assay: Acetylcholinesterase (AChE) small molecule antagonists: enzyme-based qHTS assay with human liver microsomes (AID 1347399); conditions: Potency: qHTS inhibition; outcome: qHTS inhibition; further: nearly all actives have a fitted effect of over 60% in size
Outline: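 Recombinant human AChE (50 mU/mL in the enzyme mix) and human liver microsomes (0.25 mg/mL final) were preincubated with compound and NADPH (0.25 mg/mL final) for 30 min at 37 C. Acetylthiocholine/DTNB was then added; thiocholine was read colorimetrically after 10 min at room temperature.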
On the % scale 0 is the no-effect control and ±100 the full control effect.

Acetylcholinesterase (Homo sapiens), sequence (P22303 whole entry, looked up): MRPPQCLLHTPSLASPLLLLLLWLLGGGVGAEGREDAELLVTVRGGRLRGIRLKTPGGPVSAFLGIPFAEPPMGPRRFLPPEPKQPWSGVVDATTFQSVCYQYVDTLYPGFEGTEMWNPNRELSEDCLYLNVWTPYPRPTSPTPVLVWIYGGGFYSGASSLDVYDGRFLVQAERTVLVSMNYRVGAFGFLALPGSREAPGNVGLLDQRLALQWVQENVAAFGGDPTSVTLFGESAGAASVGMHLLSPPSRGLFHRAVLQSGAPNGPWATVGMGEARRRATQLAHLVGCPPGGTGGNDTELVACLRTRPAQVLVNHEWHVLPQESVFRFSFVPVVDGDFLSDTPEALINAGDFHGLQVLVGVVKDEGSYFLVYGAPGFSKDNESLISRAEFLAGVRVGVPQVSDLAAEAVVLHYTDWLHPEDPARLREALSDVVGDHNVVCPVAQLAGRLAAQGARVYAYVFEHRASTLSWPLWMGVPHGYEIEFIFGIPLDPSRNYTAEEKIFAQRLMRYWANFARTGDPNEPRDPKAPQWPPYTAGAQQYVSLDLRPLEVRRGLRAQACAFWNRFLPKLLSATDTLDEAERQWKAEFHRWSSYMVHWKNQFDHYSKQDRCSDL

c1ccc(Nc2ccccc2)cc1
inactive: Potency [1] | Potency [2] | Potency [3]

C=CCCCCCCCCCCCCCCCC
inactive: activity, negative = inhibition [1] 2.13% [at 10.5 µM] | activity change, negative = inhibition [2] -0.28% [at 10.5 µM] | activity change, negative = inhibition [3] 3.23% [at 10.5 µM]

O=c1cc(O)c(Cl)c[nH]1
inactive: Potency [1] | Potency [2] | Potency [3]

CCOc1ccc2nc(N)sc2c1
inactive: Potency [1] | Potency [2] | Potency [3]

CC(C)(C)NCC(O)c1ccc(O)c(CO)c1 (stereo not drawn)
inactive: Potency [1] | Potency [2] | Potency [3]

CC12CCCC=C1C(=O)OC2=O (stereo not drawn)
inactive: Potency [1] | Potency [2] | Potency [3] | Potency [4]

CCCCCCCCN
inactive: Potency [1] | Potency [2] | Potency [3] | Potency [4]

CN(C)c1ccc(/C=C/c2ccc([N+](=O)[O-])cc2)cc1
inactive: activity, negative = inhibition [1] 3.64% [at 10.5 µM] | activity change, negative = inhibition [2] 1.35% [at 10.5 µM] | activity change, negative = inhibition [3] 4.62% [at 10.5 µM] | activity change, negative = inhibition [4] 1.54% [at 10.5 µM]

CN(C)N=Nc1ccccc1
inactive: Potency [1] | Potency [2] | Potency [3] | Potency [4]

O=C(O)CC(O)C(=O)O (stereo not drawn)
inactive: Potency [1] | Potency [2] | Potency [3] | Potency [4]

CC[C@]12CCCN3CCc4c(n(c5ccccc45)C(=O)C1)[C@@H]32
inactive: Potency [1] | Potency [2] | Potency [3] | Potency [4]

CN(C)C(=O)NC1(c2ccccc2)CCN(CCC[C@]2(c3ccc(Cl)c(Cl)c3)CCCN(C(=O)c3ccccc3)C2)CC1
inactive: activity, negative = inhibition [1] -4.11% [at 23.6 µM] | activity change, negative = inhibition [2] 0.197% [at 23.6 µM] | activity change, negative = inhibition [3] -16% [at 23.8 µM] | activity change, negative = inhibition [4] 4.25% [at 23.6 µM]

CCC(CC)(CC(=O)Nc1cccc(/C=C/c2nc(C3CCC3)cs2)c1)C(=O)O
inactive: Potency [1] | Potency [2] | Potency [3] | Potency [4]

COc1ccc(C(C)=O)cc1
inactive: Potency [1] | Potency [2] | Potency [3] | Potency [4]

CCOC(=O)[C@H](O)[C@@H](O)C(=O)OCC
inactive: Potency [1] | Potency [2] | Potency [3] | Potency [4]

CCCOc1ccccc1-c1nc2n[nH]nc2c(=O)[nH]1
inactive: Potency [1] | Potency [2] | Potency [3] | Potency [4]

CCC(C(=O)OCCN1CCOC(c2ccccc2)C1C)c1ccccc1 (stereo not drawn)
inactive: Potency [1] | Potency [2] | Potency [3] | Potency [4]

CCOC(=O)C1=C(C)NC(C)=C(C(=O)OC)C1c1cccc([N+](=O)[O-])c1 (stereo not drawn)
inactive: Potency [1] | Potency [2] | Potency [3] | Potency [4]

O=[N+]([O-])c1ccc(O)cc1C(F)(F)F
inactive: Potency [1] | Potency [2] | Potency [3]

N#Cc1ccccc1C#N
inactive: Potency [1] | Potency [2] | Potency [3] | Potency [4]

Cc1c(C(N)=O)cc([N+](=O)[O-])cc1[N+](=O)[O-]
inactive: Potency [1] | Potency [2] | Potency [3] | Potency [4]

Nc1ncn([C@H]2C[C@H](O)[C@@H](CO)O2)c(=O)n1
inactive: Potency [1] | Potency [2] | Potency [3] | Potency [4]

CCOC(=O)c1ccc(OC(=O)CCCCCN=C(N)N)cc1
inactive: outcome [1] | outcome [2] | outcome [3] | outcome [4]

O=C(O)CNc1ccccc1
inactive: Potency [1] | Potency [2] | Potency [3]

Cc1cc(C2CCCCC2)n(O)c(=O)c1
inactive: Potency [1] | Potency [2] | Potency [3] | Potency [4]

CCOc1c(N2CCOCC2)cnn(C)c1=O
inactive: Potency [1] | Potency [2] | Potency [3] | Potency [4]

CC1(C)CCC[C@]2(C)[C@H]3CC(=O)O[C@]3(C)CC[C@@H]12
inactive: Potency [1] | Potency [2] | Potency [3] | Potency [4]

CCCCCCCC(=O)OCCCCCC
inactive: Potency [1] | Potency [2] | Potency [3]

CC(=O)/C=C/C1C(C)=CCC(C)C1(C)C (stereo not drawn)
inactive: Potency [1] | Potency [2] | Potency [3] | Potency [4]
